Source: PubChem BioAssay
HepG2 tox-1 = qHTS for Inhibitors of TGF-b: Cytotox Counterscreen; HepG2 CAGA-GFP viability, ATP luminescence, 18 h; Potency, µM (titrated, usually from 46.1 µM), hits mostly cytotoxic; 0.76% of 410,000 active; AID 588856, 2011
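HepG2 CAGA-GFP cells (1000/well, DMEM with 1% FBS) received compound, then TGF-beta at 500 pg/mL final, and were incubated 18 hours at 37 degrees C. Viability was read by CellTiter-Glo luminescence. Media-only wells were set as complete cell-killing and DMSO as no toxicity.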
S2 tox = Viability Counterscreen for Primary qHTS for Inhibitors of ATXN expression. Potency, µM (series often up to 56.7 µM), usual class: cytotoxic. 0.49% of 400,000 active. S2 cells (HEK-293 line with an ATXN2-luciferase reporter) viability, CellTiter-Fluor protease fluorescence, 24 h; also: nearly all actives have a fitted effect of over 40% in size
TGFb SMAD3 inh = qHTS for Inhibitors of TGF-b; Potency, µM (highest dose often 46.1 µM), hits mostly inhibitors; 1.2% of 410,000 active; HepG2 CAGA-GFP TGF-b/SMAD3 reporter, GFP fluorescence, 18 h; TGF-beta stimulated, 500 pg/mL final; AID 588855, 2011; also: nearly all actives have a fitted effect of over 65% in size
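GFP signal (ex488/em500-530) from TGF-beta-stimulated HEPG2 CAGA-GFP cells, 500 pg/mL final, 18 h at 37 degrees C in DMEM plus 1% FBS, normalized to unstimulated and DMSO-stimulated controls.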
ATXN2 expr inh = Primary qHTS for Inhibitors of ATXN expression. HEK-293 ATXN2-luciferase reporter, luminescence, 24 h. Potency, µM (series often up to 57 µM), hits mostly inhibitors. 0.72% of 360,000 active; also: nearly all actives have a fitted effect of over 55% in size
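qHTS (up to 57 uM final) was run with 24 h compound exposure of reporter cells at 37 °C. Each well was multiplexed: SteadyGlo luminescence measured ATXN2-luciferase expression after a fluorogenic Gly-Phe-AFC viability readout (25 uM final).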
IL1B secr inh = qHTS for Inhibitors of Inflammasome Signaling: IL-1-beta AlphaLISA Primary Screen; 4.7% of 360,000 active; activity change, % at 57.5 µM; AID 743279, 2014; THP-1 LPS/ATP IL-1B secretion, AlphaLISA, 16 h; hits give low values; in the data active = activity change below about -50%; inconclusive = mostly about -30% to -49%
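Secreted IL-1B measured by AlphaLISA bead assay after 16 h compound exposure of THP-1 cells; compounds (final up to 57.5 uM) added 1 h before LPS (250 ng/mL) and ATP (1.25 mM) stimulation; lower signal means less secretion.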
TGFb CAGA inh = qHTS for Inhibitors of TGF-b: Confirmation of Cherry Picks | shares compounds with TGFb SMAD3 inh | HepG2 CAGA-GFP TGF-b reporter, GFP fluorescence, 18 h; cells stimulated with TGF-beta, 500 pg/mL | Potency, µM (highest dose often 46.1 µM), usual class: inhibitors | 63% of 1,600 active; also: nearly all actives have a fitted effect of over 65% in size
HepG2 tox-2 = qHTS for Inhibitors of TGF-b: Cytotox Counterscreen for Cherry Picks; shares compounds with TGFb SMAD3 inh; HepG2 CAGA-GFP viability, ATP luminescence, 18 h; cells stimulated with TGF-beta, 500 pg/mL; Potency, µM (series often up to 46.1 µM), actives largely listed as inhibitors; 27% of 1,600 active; AID 720535, 2013; also: nearly all actives have a fitted effect of over 70% in size
TGFb CCL64 inh = qHTS for Inhibitors of TGF-b: CCL64 Cells Orthogonal Assay for Cherry Picks; Potency, µM (titrated, usually from 46.1 µM), usual class: inhibitors; AID 720536, 2013; shares compounds with TGFb SMAD3 inh; CCL64 CAGA-GFP reporter, TGF-b stimulated, GFP fluorescence, 18 h; 41% of 1,600 active; also: nearly all actives have a fitted effect of over 65% in size
TGFb COP inh = qHTS for Inhibitors of TGF-b: Hit Validation in HepG2 Cells using COP promoter. shares compounds with TGFb SMAD3 inh. HepG2 COP-GFP TGF-b reporter, GFP fluorescence, 18 h; cells stimulated by added recombinant TGF-beta. Potency, µM (doses to about 46.1 µM), usual class: inhibitors. 3% of 1,600 active. AID 720537, 2013; also: nearly all actives have a fitted effect of over 70% in size
Numbers stand for hits. Compounds with a hit are over-represented: about 5.7% of the library has one in this group of screens. Unless noted, calls follow the shape of the dose curve; as a rule, active = well fitted curve in the direction sought with a large enough effect; inconclusive = small, poorly fitted or top-dose-only effect, or another doubt; inactive = no such curve, though single readings can be large; an effect the other way counts as inactive or inconclusive.

`Cc1c(C(N)=O)sc(N)c1C(=O)OC(C)C` gave HepG2 tox-1 inactive, S2 tox inactive, TGFb SMAD3 inh inactive, ATXN2 expr inh inactive and IL1B secr inh inactive.
Screening CCOC(=O)c1ccc(N=Nc2c(C)[nH]n(-c3ccccc3)c2=O)cc1 returned HepG2 tox-1 inactive, S2 tox inactive, TGFb SMAD3 inh inactive and IL1B secr inh inactive.
Screening O=C1c2ccc3c4c(ccc(c24)C(=O)N1NC(=O)C(F)(F)F)CC3 returned HepG2 tox-1 inactive, S2 tox inactive, TGFb SMAD3 inh inactive, ATXN2 expr inh inactive and IL1B secr inh inconclusive.
Screening CC(NC(=O)c1sc2ncccc2c1-n1cccc1)c1ccccc1 (centres undefined) returned HepG2 tox-1 inactive, S2 tox inactive, TGFb SMAD3 inh inactive and ATXN2 expr inh inactive.
`COc1ccc(C)cc1S(=O)(=O)N(CC(=O)NCc1ccc(Cl)cc1)Cc1ccccc1` gave HepG2 tox-1 inactive, S2 tox inactive, TGFb SMAD3 inh 12.6µM, ATXN2 expr inh inactive, IL1B secr inh -61.3, TGFb CAGA inh inconclusive, HepG2 tox-2 inconclusive, TGFb CCL64 inh inconclusive and TGFb COP inh inactive.
For COc1ccc(-c2cc3nc(NCC4CCCCC4)n(C)c(=O)c3s2)cc1OC the results were HepG2 tox-1 inactive, S2 tox inconclusive, TGFb SMAD3 inh 10µM, ATXN2 expr inh inconclusive, IL1B secr inh inactive, TGFb CAGA inh inconclusive, HepG2 tox-2 inconclusive, TGFb CCL64 inh inconclusive and TGFb COP inh inactive.
Screening CCOC(=O)C1CCCN(C(=O)Cc2ccc(C)cc2)C1 (centres undefined) returned HepG2 tox-1 inactive, S2 tox inactive, TGFb SMAD3 inh 10µM, ATXN2 expr inh inactive, IL1B secr inh inactive, TGFb CAGA inh inactive, HepG2 tox-2 inactive, TGFb CCL64 inh inactive and TGFb COP inh inactive.
`CCCCN(C)S(=O)(=O)c1ccc(NC2=NS(=O)(=O)c3ccccc32)cc1` gave HepG2 tox-1 inactive, S2 tox inactive, TGFb SMAD3 inh inconclusive and ATXN2 expr inh inactive.
`CCCCC(CC)C(=O)Nc1ncc([N+](=O)[O-])s1` (centres undefined) gave HepG2 tox-1 inactive, S2 tox inconclusive, TGFb SMAD3 inh 11.2µM, ATXN2 expr inh inconclusive, IL1B secr inh -79.1, TGFb CAGA inh 7.31µM, HepG2 tox-2 inconclusive, TGFb CCL64 inh inconclusive and TGFb COP inh inactive.
Cc1ccn2c(NC3CCCCC3)c(-c3ccc(SC4CCCCC4)cc3)nc2c1 was read as S2 tox inactive, ATXN2 expr inh inactive and IL1B secr inh inactive.
Screening C(=C\c1ccccc1)/CN1CCN(C(CCc2ccccc2)c2nnnn2C2CCCC2)CC1 (centres undefined) returned HepG2 tox-1 inactive, S2 tox inconclusive, TGFb SMAD3 inh 11.2µM, ATXN2 expr inh inactive, IL1B secr inh inconclusive, TGFb CAGA inh 20.6µM, HepG2 tox-2 inconclusive, TGFb CCL64 inh inconclusive and TGFb COP inh inactive.
For CSc1ncccc1C(=O)N1CCOc2ccc(C(C)(O)CCn3cccn3)cc2C1 (centres undefined) the results were S2 tox inactive.
Screening C[C@H](CO)N1C[C@H](C)[C@@H](CN(C)S(=O)(=O)c2ccccc2)Oc2c(NC(=O)Nc3ccc(C(F)(F)F)cc3)cccc2C1=O returned HepG2 tox-1 inactive, S2 tox inconclusive, TGFb SMAD3 inh 10µM, ATXN2 expr inh inconclusive, IL1B secr inh inconclusive, TGFb CAGA inh 21µM, HepG2 tox-2 inconclusive, TGFb CCL64 inh inconclusive and TGFb COP inh inactive.
`O=C(CCC(=O)N1CC2CCCN2c2ccccc21)NCc1ccccc1` (centres undefined) gave HepG2 tox-1 inactive and TGFb SMAD3 inh inactive.
COc1ccc(OC)c(/C=C/C(=O)Nc2ccc(C(=O)OCCC(C)C)cc2)c1 was read as HepG2 tox-1 inactive, TGFb SMAD3 inh inactive and ATXN2 expr inh inactive.
NC(c1csc(NC(=O)Nc2ccc(OC(F)(F)F)cc2)n1)C1CCCCC1 (centres undefined) was read as HepG2 tox-1 7.9µM, S2 tox inconclusive, TGFb SMAD3 inh 8.9µM, ATXN2 expr inh inconclusive, IL1B secr inh -112, TGFb CAGA inh inconclusive, HepG2 tox-2 18µM, TGFb CCL64 inh 21µM and TGFb COP inh inconclusive.
For COc1cc(/C=N/NC(=O)c2ccccc2)ccc1O the results were HepG2 tox-1 inactive, S2 tox inactive, TGFb SMAD3 inh inactive, ATXN2 expr inh inactive and IL1B secr inh inactive.
`O=c1c2cccnc2n(Cc2ccccc2F)c(=O)n1Cc1ccc(F)cc1` gave HepG2 tox-1 inactive, S2 tox inactive, TGFb SMAD3 inh inactive and ATXN2 expr inh inactive.
For CC(C)C[C@H]1CN([C@@H](Cc2ccc(O)cc2)CN2CCC[C@@H]2CN2C(=S)NC[C@@H]2Cc2ccccc2)C(=S)N1CC1CCCCCC1 the results were HepG2 tox-1 inactive, S2 tox inconclusive, TGFb SMAD3 inh 10µM, ATXN2 expr inh inconclusive, IL1B secr inh inactive, TGFb CAGA inh inconclusive, HepG2 tox-2 inactive, TGFb CCL64 inh inconclusive and TGFb COP inh inactive.
`COCCOC(=O)c1[nH]c2c(c1C)C(=O)CC(c1ccccc1)C2` (centres undefined) gave HepG2 tox-1 inactive, S2 tox inconclusive, TGFb SMAD3 inh 10µM, ATXN2 expr inh inactive, IL1B secr inh inactive, TGFb CAGA inh 7.3µM, HepG2 tox-2 inactive, TGFb CCL64 inh 6.5µM and TGFb COP inh inactive.
